Laboratory results: article PMC13494018

B1: design_608_fd41b8f9-4da9-4c78-93ec-aaa316ed4933_1539_dldesign_0_cycle1_af2pred (protein)
chain: SKRKEAARIAAEIVRRGHRIGAALARTIGPAAGAATEATLEELADLALEDPEKGRELGEAAVAAAEAAIAAARAA
B2: design_608_fd41b8f9-4da9-4c78-93ec-aaa316ed4933_1798_dldesign_0_cycle1_af2pred (protein)
chain: NEAIKEAEKAAKEAKEAYKKAGEVSGETEKAERMIKRVEELLEAGKKDPSKAEKYKAQIEALRDHAKEVLKKAEAKKKA
B3: design_608_fd41b8f9-4da9-4c78-93ec-aaa316ed4933_581_dldesign_0_cycle1_af2pred (protein)
chain: SEELEKVKKLLEKGIETAKKNPVKGASLLLKAEHMAKQLAEKKKGTEEAKELEELSKKAKEEFDKAAKKISE
B4: design_608_fd41b8f9-4da9-4c78-93ec-aaa316ed4933_1401_dldesign_0_cycle1_af2pred (protein)
chain: MEEEAKKYVEYTKKKAEEAKKNAKKAKEAGASQEAIQLFIDAAQYYLLAASAAENSPKYLPYAKEETKKGEELLKKGKKLFEEE
B5: design_608_fd41b8f9-4da9-4c78-93ec-aaa316ed4933_615_dldesign_0_cycle1_af2pred (protein)
chain: DPAEELAKKLLEIADLAAKPETLEKALEEAEKLKEEALKLAEKYADDPALKKKYLKAAKTAESFIEDIKRSKEL
B6: design_608_fd41b8f9-4da9-4c78-93ec-aaa316ed4933_287_dldesign_0_cycle1_af2pred (protein)
chain: MEAENMEKAIKKLREGKAALKTTPEEAARVLRAQAKELKELAKKSSPENAAFMETQAKAMEKKAKELEAKAAA
B7: design_608_fd41b8f9-4da9-4c78-93ec-aaa316ed4933_1103_dldesign_0_cycle1_af2pred (protein)
chain: SPQAAADALRAAQRLLREAGARAEAAGAQEAADLLRQASFALAGTGADEALALIDAAAAAYPEVAPLLDEARAAARAYGELLN
B8: design_608_fd41b8f9-4da9-4c78-93ec-aaa316ed4933_922_dldesign_0_cycle1_af2pred (protein)
chain: GETEKLREEAQKLMDEAVDLLDKAKTEEEVEKAVEIAEEAYKVAAKATPEIAESALKGYKGLKKMAEEIKKVLKK
B9: design_608_fd41b8f9-4da9-4c78-93ec-aaa316ed4933_1483_dldesign_0_cycle1_af2pred (protein)
chain: METKRLSEAHRIAVRAAQAAGAAATTAAEKAAIAAAKFQAVDSDPEELIAILRATGAAFPKQAPHFDAAVAEIEKAIEEY
B10: design_608_fd41b8f9-4da9-4c78-93ec-aaa316ed4933_1306_dldesign_0_cycle1_af2pred (protein)
chain: GKEEAEKILKEAKAKLDALAKENPALAPLAAEAKERIEKKYKKAIEADEKDPKQGKAAAEALKEFAKNAVAAVEKKK
B11: design_608_fd41b8f9-4da9-4c78-93ec-aaa316ed4933_228_dldesign_0_cycle1_af2pred (protein)
chain: GEEVIKEIAEEEIKEAEKTLKEAEKLLKKGGTEEAKEAVEKAKEYIKKGKEKLEEGDYKTAYSLATLGKHNAEIAIKLIKEKN
B12: design_608_fd41b8f9-4da9-4c78-93ec-aaa316ed4933_1810_dldesign_0_cycle1_af2pred (protein)
chain: MEELKKVVEETKEYAKKLIESDGFSLVGKSAYEAAEKALKEGNLEKAKEIYEKTKKMYERAEEYEKLAEEREKKYL
B13: design_608_fd41b8f9-4da9-4c78-93ec-aaa316ed4933_627_dldesign_0_cycle1_af2pred (protein)
chain: SEKKKVGEEAYKVASRALSIAYAKGDKEFEEKAEELLEKVEEVKKNGNLEEAKKALEEAKALLKEAEKLAKER
B14: design_608_fd41b8f9-4da9-4c78-93ec-aaa316ed4933_1790_dldesign_0_cycle1_af2pred (protein)
chain: MEFIKEVSKKVHDTRFYLDSVALKASEEDRKKLEEMRKEVGELMLKAQKAYKEDPEEGKKLAEEALKKAEEAYKYAKSIEE
B15: design_608_fd41b8f9-4da9-4c78-93ec-aaa316ed4933_265_dldesign_0_cycle1_af2pred (protein)
chain: GLKEELRKLATQYMHEAAEYAAEAEHLANRGGDLAEVEEAAKKAKEYAEKSIELMKEAGTEEEYEKAKKVAEKLIARAEAALKKK
B16: design_608_fd41b8f9-4da9-4c78-93ec-aaa316ed4933_544_dldesign_0_cycle1_af2pred (protein)
chain: AAAAAAEAAAKVAKVKELAKEAAEDPSKAPEVYKEGKKIADAATPETAAAIAAEMHKGHEERAENSWKRSRE
B17: design_608_fd41b8f9-4da9-4c78-93ec-aaa316ed4933_1719_dldesign_0_cycle1_af2pred (protein)
chain: DGYEKGKAVAERFKEDAEKIGNTEAAAEGLELLAEQWKAYAEKNTPEEAKEANKAAKEFKEEAKKYKEKAKA
B18: design_608_fd41b8f9-4da9-4c78-93ec-aaa316ed4933_1455_dldesign_0_cycle1_af2pred (protein)
chain: HMSELTKKTSDVISEAVKTSREAVKEAEKKDPALGEKLKEFYTKALLDAQDGDPFKGATELLKKAKADLAAVKAS
B19: design_608_fd41b8f9-4da9-4c78-93ec-aaa316ed4933_1756_dldesign_0_cycle1_af2pred (protein)
chain: AQKAVAEAAQAALIAKSAADVSKNIDAETLEEIAKEAKKAAEKAEKEAPEAKEVIEPAKKEAEKLEKIAKEKKA
B20: design_608_fd41b8f9-4da9-4c78-93ec-aaa316ed4933_1926_dldesign_0_cycle1_af2pred (protein)
chain: DAEEEAKKLKEEAEKKLKEIKQMAKDGTATVEEIEKERKEGIEALKKAAKLVPEKKEEYAKLAEEIVEAYSDAYYESLKKERE
B21: design_608_fd41b8f9-4da9-4c78-93ec-aaa316ed4933_669_dldesign_0_cycle1_af2pred (protein)
chain: KEELKKALEKTRKEVKAAAAGKPQDVIDVIRKGAKEAEKLNKNAGILLEAAANRAEFAGATPAEAAAIALKAIERAEKE
B22: design_608_fd41b8f9-4da9-4c78-93ec-aaa316ed4933_1906_dldesign_0_cycle1_af2pred (protein)
chain: DVKKEAEKLRDKGKERAKRRLEDAKKISPQYAEAAYEALEQASKNAKKLAEKYPEAKEIYEELAKYFEEQAKKAKEIAE
B23: design_608_fd41b8f9-4da9-4c78-93ec-aaa316ed4933_1545_dldesign_0_cycle1_af2pred (protein)
chain: GSSVHKELADKLKKAIEEGEAAAKAGDVEKGKQIYADALGEVLGYPEASRQKLLDLPAKEGYEKAKKLLTNAYDGLSSLAKK
B24: design_608_fd41b8f9-4da9-4c78-93ec-aaa316ed4933_1451_dldesign_0_cycle1_af2pred (protein)
chain: GSAAAAAAAAAAAIQAQQDKAMEYADEIYEKISKEVGKSTGIKVASDAFSYAMKTDFETGKKYGEEKEIKVIKEAKKK
B25: design_608_fd41b8f9-4da9-4c78-93ec-aaa316ed4933_536_dldesign_0_cycle1_af2pred (protein)
chain: NNAEASKLAHEGYEYRAEGAQLSKKNPAKAAVLFEEAAKKFAEAAKLAEDPEDKKLLQAYADRALAEAKKAAAEAAKALA
B26: design_608_fd41b8f9-4da9-4c78-93ec-aaa316ed4933_446_dldesign_0_cycle1_af2pred (protein)
chain: LEATAEAYAEAILHAGEEAAKVAKKLSEELAEEVRKKAEEFAKKALDDPSKAKEYLKKAREYFKKVVEEVKEKL
B27: design_608_fd41b8f9-4da9-4c78-93ec-aaa316ed4933_1632_dldesign_0_cycle1_af2pred (protein)
chain: EAEKKFKEAKKLASEAAEKLATLAAEAAFKGKEELAKEAREALKKLREKGKEAEKLYKEDPEKAAKVLKKAAEEALKKAEKLEKEL
B28: design_608_fd41b8f9-4da9-4c78-93ec-aaa316ed4933_323_dldesign_0_cycle1_af2pred (protein)
chain: VLEEVLKLGKEAAEALLKPNGKEEAAKLVEEAEKVVKSHPNAPTEASYVLVTMRRAVRKPDHEEGAKRVREAVEEAE
B29: design_608_fd41b8f9-4da9-4c78-93ec-aaa316ed4933_1151_dldesign_0_cycle1_af2pred (protein)
chain: SMAEEEKKEKEKKKAETLALNAKGLEAIDKGDFTTAAKLYEKAAEVAPTEELKKRAEKGAKAMKKLEKAAKE
B30: design_608_fd41b8f9-4da9-4c78-93ec-aaa316ed4933_913_dldesign_0_cycle1_af2pred (protein)
chain: ATLAELSAAFAKAYELIAEGEKASPEEGVKLMEKAKEEVEAARKLAEASADKEAALAGVERLAKRVEENKAKAEAKLKAA
B31: design_608_fd41b8f9-4da9-4c78-93ec-aaa316ed4933_1350_dldesign_0_cycle1_af2pred (protein)
chain: SEAYKEFHEALQYATDAGYEYAKNPEEGKKELAKAEEHLKKAEELADPETAAKMREIYERRLAREKERAERLKKERN
B32: design_608_fd41b8f9-4da9-4c78-93ec-aaa316ed4933_796_dldesign_0_cycle1_af2pred (protein)
chain: EEAKEKAKKLEEEALKKAKEAGELIGKPKQVVHLTKLAIEDPELIPLAKKAILEAAKELKKKDPEKGKKAEELAKEMEKYVKEANKLK
B33: design_608_fd41b8f9-4da9-4c78-93ec-aaa316ed4933_1393_dldesign_0_cycle1_af2pred (protein)
chain: STVEEALAAAKKNIAAAKAAAAAGDFAAAAAALHEARENVSVIYANDKEKGEELRKEVTAVRAEIRAKEEAA
B34: design_608_fd41b8f9-4da9-4c78-93ec-aaa316ed4933_750_dldesign_0_cycle1_af2pred (protein)
chain: GEETEKLKKELEKAEKEAKEALKKAKELTKEEAKKLLSEQAAKVAELAAESSKDKEVSKEAKKVLKEVRKEGKEILEEK
B35: design_608_fd41b8f9-4da9-4c78-93ec-aaa316ed4933_998_dldesign_0_cycle1_af2pred (protein)
chain: SELAKKAIEHLKKAIELAKTDPKYAPQIIAAAKAAIAALEKGDYEKAYKEASKALSIAYAAGNKEAEEELSEALYYIVKASK
B36: design_608_fd41b8f9-4da9-4c78-93ec-aaa316ed4933_1100_dldesign_0_cycle1_af2pred (protein)
chain: ELAKEIEKFAEEAKERAKKGNPEEAREAYREFREKAKKIAEEDPSVAELASKKAAEVAEVAAEAIYKKLKE
B37: design_608_fd41b8f9-4da9-4c78-93ec-aaa316ed4933_704_dldesign_0_cycle1_af2pred (protein)
chain: DAAAATARALADQAVAAGKAGEEGDLATAKAARETLAALREELRKLVEEDPSVAPYASAGMAEGYQAIAEGFKKNS
B38: design_608_fd41b8f9-4da9-4c78-93ec-aaa316ed4933_509_dldesign_0_cycle1_af2pred (protein)
chain: EEEKSKLTREAADAVRTFGKNATKARPEMSRLEVMDKIDAGLENPELLKETTEEYAEAAKEKGLEEDAEKIKESGKILLKYVKE

The binders below were run against VTCN1, Q7Z7D3.
Chain of VTCN1, Q7Z7D3 (Q7Z7D3 whole entry): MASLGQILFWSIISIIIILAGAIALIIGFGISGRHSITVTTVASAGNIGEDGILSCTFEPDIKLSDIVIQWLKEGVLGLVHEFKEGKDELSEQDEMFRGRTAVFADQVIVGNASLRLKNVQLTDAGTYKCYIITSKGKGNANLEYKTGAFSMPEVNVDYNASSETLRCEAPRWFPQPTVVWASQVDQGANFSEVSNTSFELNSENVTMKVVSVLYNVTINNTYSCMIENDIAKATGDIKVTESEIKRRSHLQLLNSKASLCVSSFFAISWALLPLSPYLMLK

Binding in a display sort, inactive:
B1 not found
B2 not found
B3 not found
B4 not found
B5 not found
B6 not found
B7 not found
B8 not found
B9 not found
B10 not found
B11 not found
B12 not found
B13 not found
B14 not found
B15 not found
B16 not found
B17 not found
B18 not found
B19 not found
B20 not found
B21 not found
B22 not found
B23 not found
B24 not found
B25 not found
B26 not found
B27 not found
B28 not found
B29 not found
B30 not found
B31 not found
B32 not found
B33 not found
B34 not found
B35 not found
B36 not found
B37 not found
B38 not found
